PAFAH1B3 inh: PAFAH1B3 enzyme inhibitors, primary screen, biochemical, fluorescence polarization, human. Platelet-activating factor acetylhydrolase IB subunit alpha1 (Homo sapiens), Q15102. recombinant PAFAH1B3, FP-rhodamine probe. hit rate 0.28% among 340,000. inhibition, % at 3.39 µM;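 active means inhibition above the screen-wide average of all tested compounds plus 3 SD, cut at about 25% in these data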
DSG3 Ab inh: inhibitors of pemphigus antibody binding to DSG3, primary screen, biochemical, bead-based, flow cytometry, scFv-GFP. Desmoglein-3 (Homo sapiens), P32926. DSG3-coupled beads, scFv-anti-DSG3-GFP binding; stronger effect = lower value. binding (percent of control), % at 10 µM. hit rate 0.48% among 310,000. AID 588358, 2011;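 active means binding more than 3 SD below its plate's average and above zero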
Target sequence (P32926 whole entry, looked up): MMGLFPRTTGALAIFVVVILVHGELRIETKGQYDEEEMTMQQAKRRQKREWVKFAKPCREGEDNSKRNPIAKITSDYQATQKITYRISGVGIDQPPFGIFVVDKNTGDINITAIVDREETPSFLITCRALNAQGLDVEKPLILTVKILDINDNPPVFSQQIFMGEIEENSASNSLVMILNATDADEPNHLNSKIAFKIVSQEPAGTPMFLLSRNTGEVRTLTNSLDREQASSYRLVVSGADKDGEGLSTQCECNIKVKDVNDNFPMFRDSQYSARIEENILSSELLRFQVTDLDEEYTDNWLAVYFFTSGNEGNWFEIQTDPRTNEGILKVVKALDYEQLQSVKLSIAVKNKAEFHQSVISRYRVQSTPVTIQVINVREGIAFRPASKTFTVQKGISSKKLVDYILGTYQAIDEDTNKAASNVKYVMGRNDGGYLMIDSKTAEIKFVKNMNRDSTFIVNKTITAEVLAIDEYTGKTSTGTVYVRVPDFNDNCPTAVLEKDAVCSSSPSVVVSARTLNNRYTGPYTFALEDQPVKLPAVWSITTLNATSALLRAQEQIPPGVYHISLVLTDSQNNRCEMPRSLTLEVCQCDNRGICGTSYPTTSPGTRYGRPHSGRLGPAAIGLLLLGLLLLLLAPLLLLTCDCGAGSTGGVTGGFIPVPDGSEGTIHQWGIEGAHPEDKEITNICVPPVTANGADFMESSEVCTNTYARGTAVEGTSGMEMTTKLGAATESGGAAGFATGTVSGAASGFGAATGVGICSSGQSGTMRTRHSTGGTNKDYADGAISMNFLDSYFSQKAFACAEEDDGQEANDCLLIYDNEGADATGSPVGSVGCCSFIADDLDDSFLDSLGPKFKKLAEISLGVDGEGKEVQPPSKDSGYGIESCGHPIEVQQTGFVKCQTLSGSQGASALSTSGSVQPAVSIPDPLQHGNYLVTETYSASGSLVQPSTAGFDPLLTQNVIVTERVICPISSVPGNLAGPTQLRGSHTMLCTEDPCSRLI
pPAFAH inh: pPAFAH enzyme inhibitors, primary screen, biochemical, fluorescence polarization, human; inhibition, % at 3.39 µM; Platelet-activating factor acetylhydrolase (Homo sapiens), Q13093; recombinant pPAFAH, FP-rhodamine probe fluorescence polarization; hit rate 1.5% among 330,000;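 active means inhibition above the mean inhibition across the screen plus 3 SD, cut at about 25% in these data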;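 further: inhibitors block binding of the rhodamine activity-based probe so polarization drops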
M18AAP inhibitor: PfM18AAP inhibitors, malaria aminopeptidase, primary screen, biochemical, QFRET, recombinant enzyme; AID 1822, 2009; H-Glu-NHMec fluorogenic cleavage; hit rate 1.2% among 290,000; M18 aspartyl aminopeptidase (Plasmodium falciparum 3D7); inhibition, % at 7.35 µM;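 active means inhibition above the campaign mean inhibition over all tested compounds plus 3 SD, cut at about 28% in these data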
PAFAH1B2 inh: PAFAH1B2 enzyme inhibitors, primary screen, biochemical, fluorescence polarization, human; Platelet-activating factor acetylhydrolase IB subunit alpha2 (Homo sapiens), P68402; recombinant PAFAH1B2, FP-rhodamine activity probe; inhibition, % at 3.39 µM; hit rate 1.2% among 340,000; AID 492953, 2010;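 active means inhibition above the mean of all tested compounds plus 3 SD, cut at about 24% in these data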
PAFAH2 FP inh: PAFAH2 enzyme inhibitors, primary screen, biochemical, fluorescence polarization, human | hit rate 0.99% among 340,000 | AID 492956, 2010 | recombinant PAFAH2, FP-rhodamine activity probe | Platelet-activating factor acetylhydrolase 2, cytoplasmic (Homo sapiens), Q99487 | inhibition, % at 3.39 µM;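 active means inhibition above the mean over all tested compounds plus 3 SD, cut at about 30% in these data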;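 further: inhibitors block probe labeling of enzyme so polarization drops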
Of the large screens only hits and unclear results are named; the others gave an inactive call. In the library only some 3.8% were active in any assay of this set; here they are far more common.

O=C(Nc1cc([N+](=O)[O-])ccc1O)c1cccc(C(=O)Nc2cc([N+](=O)[O-])ccc2O)c1	PAFAH1B3 inh 33.9, PAFAH2 FP inh 33.4
COc1ccc(NS(=O)(=O)c2cccc(C(=O)NCC3(N(C)C)CCCCC3)c2)cc1	pPAFAH inh 30 (no result: M18AAP inhibitor)
COc1ccc(C(C[N+](=O)[O-])c2c(C)[nH]n(-c3ccccc3)c2=O)cc1 (stereo unspecified)	DSG3 Ab inh inconclusive, M18AAP inhibitor 45.0
COc1ccc(C2(SCC(N)C(=O)O)c3ccccc3-c3ccccc32)cc1 (stereo unspecified)	DSG3 Ab inh 72 (no result: pPAFAH inh, M18AAP inhibitor)
Cc1cc2nccnc2cc1C	none (no result: pPAFAH inh, M18AAP inhibitor)
O=C(CNC(=S)N(CCCN1CCOCC1)Cc1cccs1)NCCCN1CCOCC1	none
CCCC(C)NC(=O)c1ccc(-c2ccccc2)cc1 (stereo unspecified)	none (no result: PAFAH1B3 inh, DSG3 Ab inh, PAFAH1B2 inh, PAFAH2 FP inh)
O=C1C2CCCCN2C(=O)N1CCCN1CCN(c2ccc(F)cc2)CC1 (stereo unspecified)	none
COCc1ccc(-c2c(-c3ccsc3)sc3ccccc23)cc1	pPAFAH inh 24.8 (no result: M18AAP inhibitor)
O=C(COC(=O)/C=C/c1ccccc1Cl)NC1CC1	none (no result: PAFAH1B3 inh, pPAFAH inh, M18AAP inhibitor, PAFAH1B2 inh, PAFAH2 FP inh)
CC(C)c1nc(SCC(=O)Nc2c[nH]c(=O)[nH]c2=O)c2cnn(-c3ccccc3)c2n1	none
CC1CCN(C(=O)COC(=O)/C=C/c2ccc([N+](=O)[O-])cc2)CC1	none (no result: M18AAP inhibitor)
CS(=O)(=O)c1ccc(C(=O)OCC(=O)Nc2cccc(S(=O)(=O)N3CCCC3)c2)cc1	none (no result: M18AAP inhibitor)
Cc1ccc(N(CC(=O)N2CCCC2)S(C)(=O)=O)c(C)c1	none
COc1ccccc1NS(=O)(=O)c1cccc(C(=O)NCC2(N(C)C)CCCCC2)c1	none (no result: M18AAP inhibitor)
CNC(=O)c1cc(S(=O)(=O)Nc2ccc(C)cc2C)ccc1C	pPAFAH inh 29.9 (no result: DSG3 Ab inh)
Cc1ccc(S(=O)(=O)NCCSCc2ccccc2)cc1	none (no result: DSG3 Ab inh)
CC1(OC(=O)c2ccc(Cl)nc2)C(=O)C=C2C=C(c3ccsc3)OC=C2C1=O (stereo unspecified)	pPAFAH inh 46.7 (no result: PAFAH1B3 inh, DSG3 Ab inh, M18AAP inhibitor, PAFAH1B2 inh, PAFAH2 FP inh)
COc1ccc(C(=O)N2CCCCC2)cc1S(=O)(=O)Nc1ccccc1	pPAFAH inh 33
O=C(Oc1ccc2ccccc2c1)C1CCC1	none (no result: pPAFAH inh)
O=C(Nc1cccnc1)c1ccc(C(=O)Nc2cccnc2)cc1	none
O=C(O)/C=C/c1ccc2c(-c3ccccc3)onc2c1	none
NS(=O)(=O)c1ccc(N/N=C/c2ccccc2C(=O)O)c([N+](=O)[O-])c1	none
Cc1cccc(CS(=O)(=O)c2ncc(Cl)c(C(=O)Nc3nnc(C(C)C)s3)n2)c1	DSG3 Ab inh 92.5
O=C(NCc1cccc2ccsc12)c1cccs1	none (no result: M18AAP inhibitor)
O=C(N/N=C/c1ccc(O)cc1O)c1ccc(NC(=O)C2CCCCC2)cc1	PAFAH1B3 inh 37.4, PAFAH1B2 inh 33.4
O=C1c2cccc3c([N+](=O)[O-])ccc(c23)C(=O)N1c1ccc(Cl)cn1	PAFAH1B3 inh 33.8
COc1cccc(CN2C(=NC(=O)C3CCCO3)SC3CS(=O)(=O)CC32)c1 (stereo unspecified)	none (no result: PAFAH1B3 inh, pPAFAH inh, M18AAP inhibitor, PAFAH1B2 inh, PAFAH2 FP inh)
Cc1ccc(CNC(=O)Nc2ccc(Cl)cc2)cc1	PAFAH1B2 inh 65
Cc1nn(C(=O)c2cccnc2)c(C)c1Sc1ccc(Br)cc1	PAFAH1B2 inh 27.5
O=C1c2cccc3c([N+](=O)[O-])ccc(c23)C(=O)N1c1nccs1	PAFAH1B3 inh 32.9
N/N=C/C(=N\Nc1ccc(Cl)cc1)C(=O)c1ccncc1	none
CCOC(=O)c1cn(CC(=O)Nc2cccc(F)c2)nn1	none
O=C1/C(=C\c2ccco2)SC(=S)N1c1ccccc1	pPAFAH inh 28.7
CCC1S/C(=N\S(=O)(=O)c2cccs2)N(C2CCCCC2)C1=O (stereo unspecified)	PAFAH1B2 inh 25.2
CC(CC(=O)c1ccccc1)=NCCCN=C(C)CC(=O)c1ccccc1	none (no result: PAFAH1B3 inh, pPAFAH inh, M18AAP inhibitor, PAFAH1B2 inh, PAFAH2 FP inh)
